Assay outcomes deposited in PubChem BioAssay by National Center for Advancing Translational Sciences (NCATS).
HT1080NT lethal – qHTS for induction of synthetic lethality in tumor cells producing 2HG: qHTS for the HT-1080-NT fibrosarcoma cell line. HT-1080-NT fibrosarcoma viability, CellTiter-Glo ATP luminescence, 48 h. Potency, µM (top dose mostly 46.1 µM), inactives show at the top dose activity, negative = less viability, most hits filed as cytotoxic. 1.6% of 360,000 active. AID 686970, 2013;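 also: NT is the 2HG producing partner of a matched IDH1 knockdown line; 0% = DMSO-treated cells and -100% = media-only wells without cells; nearly all actives have a fitted effect of over 55% in size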
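HT-1080-NT; 750 cells/well; 5% FBS RPMI; 48 h compound, 37 degrees C; CellTiter-Glo luminescence; curve fitting and curve-class assignment.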
HT1080 IDH1KD tx – qHTS for induction of synthetic lethality in tumor cells producing 2HG: qHTS for the HT-1080-IDH1KD cell line. Potency, µM (titrated, usually from 46.1 µM), for the others: top-dose activity, negative = toxicity, actives largely listed as cytotoxic. AID 686971, 2013. HT-1080 IDH1 knockdown viability, ATP luminescence, 48 h. 2% of 360,000 active;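 also: 0% = DMSO wells and -100% = cell-free medium wells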
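CellTiter-Glo luminescence after 48 h compound exposure at 37 degrees C of IDH1-knockdown HT-1080 cells in 5% FBS RPMI. %Activity scaled between DMSO wells and cell-free media wells, with curves fitted and assigned curve classes.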
HepG2 tox – qHTS for Inhibitors of TGF-b: Cytotox Counterscreen. HepG2 CAGA-GFP viability, ATP luminescence, 18 h. Potency, µM (series often up to 46.1 µM), for the others: at the top dose activity change, negative = cytotoxicity, hits mostly cytotoxic. 0.76% of 410,000 active
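CellTiter-Glo luminescence gave cytotoxicity after 18 hours at 37 degrees C. The cells were HepG2 CAGA-GFP in 1% FBS DMEM, stimulated with 500 pg/mL TGF-beta after compound addition. %Activity was normalised to no-cell wells (complete cell-killing) and DMSO (no toxicity), and curves were fitted and classified.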
TGFb inhibitor – qHTS for Inhibitors of TGF-b; HepG2 CAGA-GFP TGF-b/SMAD3 reporter, GFP fluorescence, 18 h; TGF-beta stimulated, 500 pg/mL final; Potency, µM (series often up to 46.1 µM), without a hit: top-dose activity, negative = inhibition, hits mostly inhibitors; 1.2% of 410,000 active; AID 588855, 2011; also: % is scaled to controls: 0 for no effect and ±100 for the full control effect; nearly all actives have a fitted effect of over 65% in size
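Read-out: total well GFP (ex488/em500-530) summed from mean per-cell fluorescence. Cells: HEPG2 CAGA-GFP, 1% FBS DMEM, 18 h at 37 degrees C with 500 pg/mL final TGF-beta. Unstimulated wells served as the full-inhibition control; stimulated DMSO wells = 0%.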
ATXN2 expr inh – Primary qHTS for Inhibitors of ATXN expression; HEK-293 ATXN2-luciferase reporter, luminescence, 24 h; Potency, µM (doses to about 57 µM), for the others: at the highest dose activity change, negative = inhibition, most hits filed as inhibitors; 0.72% of 360,000 active; AID 1745845, 2022; also: % is scaled to controls: 0 for no effect and ±100 for the full control effect; nearly all actives have a fitted effect of over 55% in size
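qHTS (up to 57 uM final) was run with 24 h compound exposure of reporter cells at 37 °C. Each well was multiplexed: SteadyGlo luminescence measured ATXN2-luciferase expression after a fluorogenic Gly-Phe-AFC viability readout (25 uM final).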
ATXN viability – Viability Counterscreen for Primary qHTS for Inhibitors of ATXN expression. S2 cells (HEK-293 line with an ATXN2-luciferase reporter) viability, CellTiter-Fluor protease fluorescence, 24 h. Potency, µM (doses to about 56.7 µM), actives largely listed as cytotoxic. 0.49% of 400,000 active; also: nearly all actives have a fitted effect of over 40% in size
Active calls of the source: *; i = inactive; u = inconclusive; x = no result given. Sampled rows, rich in hits. Any-hit rate of the full collection: about 3.8%. Calls follow the shape of the dose curve; as a rule, active = well fitted curve in the direction sought with a large enough effect; inconclusive = small, poorly fitted or top-dose-only effect, or another doubt; inactive = no such curve, though single readings can be large; an effect the other way counts as inactive or inconclusive. Potency is read from the fitted curve at half-maximal effect.

SMILES | HT1080NT lethal | HT1080 IDH1KD tx | HepG2 tox | TGFb inhibitor | ATXN2 expr inh | ATXN viability
CCCS(=O)(=O)NCc1c(C)ncc2c1CCN(C(=O)c1ccc3[nH]c4c(c3c1)CCCC4)C2 | x | x | x | x | x | i
CN(C)/C=C1\C=Cc2ccccc21 | x | x | -27% | u | x | x
C/C(=N\NC(=O)c1cc(-c2cccc([N+](=O)[O-])c2)n[nH]1)c1ccccc1O | u | 23µM* | -32% | u | u | i
COc1ccc(C(=O)Nc2ccc(C(=O)OCc3cc(=O)n4nc(C(C)C)sc4n3)cc2)cc1 | x | x | -6% | -4% | x | x
CCN(CC)S(=O)(=O)c1ccc(N/N=C/c2ccc(O)cc2O)nc1 | u | u | -18% | -5% | 2.8µM* | u
CCCCc1c(-c2ccccc2OC)ncn1Cc1ccc(Cl)cc1 | u | 18µM* | x | x | u | u
COc1ccc(N2CCN(S(=O)(=O)c3c(C)[nH]c(=O)[nH]c3=O)CC2)cc1 | x | x | 7% | 12% | 3% | i
CCOC(=O)Cc1csc(NC(=O)CCS(=O)(=O)Cc2ccccc2)n1 | u | 10µM* | 1% | -4% | 61% | i
CCc1nc2ccc(C(=O)NCCOc3ccc(OC)cc3)cn2c1N(CCC(C)C)CCN(C)C | u | 21µM* | -23% | 10% | -66% | i
CCc1ccc(NC(=O)Cn2cc(S(=O)(=O)N3CCCC3)c(S(=O)(=O)N3CCCC3)c2)cc1 | x | x | -23% | -7% | 8% | i
CC(C)(C)n1ncc2c(=O)n(Cc3ccc(C#N)cc3F)cnc21 | x | x | -8% | -8% | x | x
O=C(CN1c2ccccc2Sc2ccccc21)NNC(=O)Nc1ccc(Cl)c(Cl)c1 | 21µM* | u | 13µM* | u | -10% | i
S=c1nc[nH]c2n[nH]nc12 | x | x | -30% | 5% | x | x
O=C1c2cccc3cccc(c23)C(=O)N1CCN1CCN(CC(O)COc2ccc3ccccc3c2)CC1 (stereo not drawn) | u | u | 4% | 0% | u | u
COc1cc(C2c3cc4c(cc3OC(Nc3ccc(C(=O)O)cc3)C2C)OCO4)cc(OC)c1OC (stereo not drawn) | 0.52µM* | u | -9% | u | -22% | u
COc1cccc(-c2sc3ccc(OC)cc3c2-c2ccc(OCCN(C)C)cc2)c1 | u | u | 14µM* | u | u | u
Cc1nc2c(OCc3ccc(C(F)(F)F)cc3)cccn2c1N(C)Cc1cccs1 | u | 26µM* | -101% | u | u | 32µM*
CCc1nn2c(=O)c(S(=O)(=O)Nc3ccc(C)c(C)c3)c(C)nc2s1 | x | x | -22% | -6% | -12% | i
OCCCNCc1ccc(N(c2ccccc2)c2ccccc2)cc1 | u | 16µM* | -98% | u | u | u
COc1ccc(-c2cc(=Nc3c(C)n(C)n(-c4ccccc4)c3=O)c3ccccc3o2)cc1 | -6% | -21% | -27% | -11% | 3% | i
Cc1nc2c(nc1C)C(=O)c1ccccc1C2=O | u | 18µM* | 3.5µM* | 2.2µM* | u | u
